Screening data: PubChem BioAssay, The Scripps Research Institute Molecular Screening Center
The full list was thinned out, with hits kept by preference.
TTR transcr act = TTR transcription activation, primary screen | activation, % at 16.7 µM | AID 1117267 | SH-SY5Y TTR promoter Gaussia luciferase, luminescence; 100% = recombinant luciferase protein wells | hit rate 1.3% among 92,000;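 active = activation above the mean of all tested compounds plus 3 SD, cut at about 9.5% in these data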;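 also: cells exposed to compounds for one day before reading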
TTR inh HuH7 = counter-screen for TTR activators: TTR transcription inhibitors in HuH7 cells; shares compounds with TTR transcr act; HuH7 TTR promoter-Gaussia luciferase reporter, luminescence; inhibition, % at 16.7 µM; hit rate 4% among 1,100;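 active = average inhibition above the solvent-only control wells' mean plus 3 SD, cut at about 15% in these data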;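 also: inhibitors lower well luminescence so higher value means more inhibition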
TTR up confirm = confirmation of human transthyretin transcription activators. 1,100 tested, under 10 active. shares compounds with TTR transcr act. SHSY5Y TTR promoter Gaussia luciferase, luminescence; 100% = purified Lucia enzyme wells, no cells. AID 1117280. activation, % at 16.7 µM;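 active = mean activation above a set limit taken from the earlier primary screen, cut at about 11% in these data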
A number is an active result; . = inactive.

SMILES	TTR transcr act	others
CCOc1ccc(OCCCCNC(C)(C)C)cc1	.
CC(C)c1ccccc1NC(=O)C1CCCN(C(=O)c2ccc(Cl)cc2)C1 (centres undefined)	.
O=C(CCN1C(=O)COc2ccccc21)N1CCN(c2ccccn2)CC1	.
Cc1ccccc1CN1[C@@H](C)[C@H](c2ccccc2)Oc2cccc(N3CCCC(C)C3)c2S1(=O)=O (some centres undefined)	.
O=C(NC1CCCCN(Cc2ccc(Cl)cc2)C1=O)c1ccc(F)cc1 (centres undefined)	.
O=C(c1ccc2c(=O)n(-c3ccccc3)c(=S)[nH]c2c1)N1CCCCC1	.
COc1ccc(S(=O)(=O)Nc2ccccc2)cc1OC	.
C=CCOC(=O)c1c(C)nc2cc3c(cc2c1C)OCO3	.
CCCNC(=O)c1cc(C2CCCN(C(=O)C3CCCCC3)C2)on1 (centres undefined)	.
COc1ccc(CNCc2cc(Cl)ccc2O)cc1	10	TTR inh HuH7=.;TTR up confirm=.
O=C(CCN1C(=O)C2CC=CCC2C1=O)N1CCN(c2ccccn2)CC1 (centres undefined)	9.7	TTR inh HuH7=.;TTR up confirm=.
COc1ccc(S(=O)(=O)NCc2cccnc2)c(Cl)c1Cl	.
COC(=O)[C@H](CCSC)NC(=O)NCc1ccccn1	19	TTR inh HuH7=.;TTR up confirm=.
COc1ccc([C@H]2C[C@H](O)[C@@H](n3cc(C4CC4)nn3)CN2C(=O)c2cccs2)cc1	.
CN(C)C=Nc1nonc1-c1ncn[nH]1	.
CC(C)Oc1ccc(-c2csc(N3CCC(C(N)=O)CC3)n2)cc1	.
O=[N+]([O-])c1ccccc1S(=O)(=O)N1CCSCC1	.
Oc1ccccc1Cc1c(O)ccc2ccccc12	.
CCOC(=O)[C@H]1[C@H]2COc3ccccc3[C@@H]2N2C(=O)c3ccc(Cl)cc3NC(=O)[C@@]12C	.
COc1ccc(C2=NOC(Cn3nc(C(=O)NCc4cccc(C(F)(F)F)c4)cc3-c3ccccc3)C2)cc1 (centres undefined)	.
COC(=O)[C@]12C[C@H](CC(=O)NCc3cccs3)C(=O)N(Cc3ccccc3)C1=C[C@H](COCc1ccccc1)O[C@@H]2C	.
COc1ccc(CNc2ncnc3cc(OC)c(OC)cc23)cc1	10	TTR inh HuH7=.;TTR up confirm=.
CC(C)C[C@H]1CNC(=S)N1C[C@H]1CCCN1C[C@H](CC(C)C)N1C[C@H](Cc2ccc(O)cc2)N(CC2CCCCCC2)C1=S	24.9	TTR inh HuH7=.;TTR up confirm=.
CCCCNC(=O)NS(=O)(=O)c1cnccc1Sc1ccc(Cl)cc1	16	TTR inh HuH7=.;TTR up confirm=.
CCOc1cc(CO)c(Br)cc1OCC(=O)O	.
SMILES	TTR transcr act	others
CCC[C@H]1[C@@H](NC(=O)c2cccc(Cl)c2)CC[C@@]23CCCN2C(=O)CCC[C@@H]13	.
O=C(COC(=O)c1cc2ccccc2cc1O)NC(=O)NCc1ccco1	.
COc1ccc(CC(=O)NNC(=O)CCc2ccccc2)cc1	.
CN(C)CC(=O)N1c2ccccc2Sc2ccc(Cl)cc21	.
Cc1ccccc1CC(=O)N1CCCC(CCC(=O)N2CCN(c3ccccn3)CC2)C1 (centres undefined)	11	TTR inh HuH7=.;TTR up confirm=.
COCCNC[C@@]12CO[C@H](c3ccc(Cl)cc3)N1[C@@H](c1ccc(Cl)cc1)SC2	.
Cc1ccsc1C(=O)OCC(=O)NC1CCS(=O)(=O)C1 (centres undefined)	.
Cc1ccc(CNC(=O)Cc2ccc(-c3ccccc3)cc2)cc1	13	TTR inh HuH7=53;TTR up confirm=.
COC(=O)[C@H](CCSC)NC(=O)Nc1ccc(C(C)C)cc1	.
CCC1(C)C2(C#N)C(N)=NC(OC)(OC)C12C#N (centres undefined)	16	TTR inh HuH7=.;TTR up confirm=.
COc1ccc([C@H]2C[C@@H](n3cc(-c4ccc(F)cc4)nn3)[C@H](O)CN2CC2CCCCC2)cc1	.
CCOC(=O)c1cnc2c(-c3ccccc3)cnn2c1C	12.6	TTR inh HuH7=.;TTR up confirm=.
O=C1CCN(Cc2ccccc2)C=C1c1ccc(C(F)(F)F)cc1	.
CC(C)N1CCCCC(NC(=O)c2cccs2)C1=O (centres undefined)	.
O=C(N[C@@H](Cc1ccccc1)c1nc2ccccc2[nH]1)c1ccc([N+](=O)[O-])cc1	.
C[C@@H]1CN([C@H](C)CO)C(=O)CCCn2cc(nn2)CO[C@H]1CN(C)S(=O)(=O)c1ccc(C#N)cc1	.
O=C1CN(C(=O)c2ccccn2)c2ccccc2N1	.
O=C(Nc1cccc(Cl)c1)Nc1ccc2c(c1)C(=O)OC2	.
C=CS(=O)(=O)N(C(=C)C(=O)OC)S(C)(=O)=O	.
O=C(O)CCNS(=O)(=O)c1ccccc1	.
CC(C)C[C@H](NC1(C(=O)NC2CCCCC2)CCCCC1)C(=O)NCCc1c[nH]c2ccccc12	.
Cc1ccc(S(=O)(=O)N2OC(c3ccccc3)C[C@H]2CC=C(c2ccccc2)c2ccccc2)cc1 (some centres undefined)	.
O=C(CSc1nc2ccc(Nc3nc(N4CCCC4)nc(N4CCCC4)n3)cc2s1)NCc1ccco1	.
CC1C(=O)N(Cc2cn(CCC3OCCO3)nn2)CCS(=O)(=O)N1Cc1ccc(-c2cccc(N(C)C)c2)cc1 (centres undefined)	37	TTR inh HuH7=.;TTR up confirm=.
O=C(/C=C\c1ccco1)NC(=S)Nc1ccccc1O	.
C=CCN1C(=O)[C@@H](CC(=O)N2CCN(C(=O)C3CC3)CC2)[C@]2(C(=O)OC)CCCCC=C12	.
O=C(COc1ccc2oc(-c3ccco3)cc(=O)c2c1)N1CCCCC1	.
